The panel holds about 83,000 compounds, 20% with a hit somewhere; the sample as a whole holds those more often.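 How to read the values: 0–100, growth inhibition (40 = 60% inhibited); 0, no net growth; -100 to 0, cell death (-40 = 40% of starting cells died; -100 = all dead).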 Values without a mark were called inactive. Active and inactive are the calls of the source. The calls were made as follows: active = growth percent below 10; inactive = the rest.
Legend:
Experiment in all cases: NCI-60 one-dose screen, 48 h (100 = growth as untreated, 0 = no growth, -100 = all killed)
Settings in all cases: 10 µM unless noted
NCI-H23 lung = test system: NCI-H23 lung
NCI-H226 lung = test system: NCI-H226 lung
NCI-H322M lung = test system: NCI-H322M lung
HOP-62 NSCLC = test system: HOP-62 NSCLC
NCI-H460 lung = test system: NCI-H460 lung
HOP-92 NSCLC = test system: HOP-92 NSCLC
NCI-H522 lung = test system: NCI-H522 lung
A549/ATCC NSCLC = test system: A549/ATCC NSCLC
786-0 renal = test system: 786-0 renal
COLO 205 colon = test system: COLO 205 colon
DU-145 prostate = test system: DU-145 prostate
K-562 leukemia = test system: K-562 leukemia
MALME-3M melanoma = test system: MALME-3M melanoma
MDA-MB-231 breast = test system: MDA-MB-231 breast
RXF 393 renal = test system: RXF 393 renal
SF-268 CNS = test system: SF-268 CNS
SF-295 CNS = test system: SF-295 CNS
SF-539 CNS = test system: SF-539 CNS
UACC-257 melanoma = test system: UACC-257 melanoma
M14 melanoma = test system: M14 melanoma

Row | Structure (SMILES) | growth (NCI-H23 lung) | growth (NCI-H226 lung) | growth (NCI-H322M lung) | growth (HOP-62 NSCLC) | growth (NCI-H460 lung) | growth (HOP-92 NSCLC) | growth (NCI-H522 lung) | growth (A549/ATCC NSCLC) | growth (786-0 renal) | growth (COLO 205 colon) | growth (DU-145 prostate) | growth (K-562 leukemia) | growth (MALME-3M melanoma) | growth (MDA-MB-231 breast) | growth (RXF 393 renal) | growth (SF-268 CNS) | growth (SF-295 CNS) | growth (SF-539 CNS) | growth (UACC-257 melanoma) | growth (M14 melanoma)
1 | OC(c1cc(-c2ccc(Cl)cc2)nc2c(Cl)cccc12)C1CCCCN1 (stereo not given) | -9.58% (active) | -44.1% (active) | -54.8% (active) | -92.2% (active) | -87.4% (active) | -29.4% (active) | -89.1% (active) | -82.9% (active) | -75% (active) | -91.1% (active) | -96.3% (active) | -30.9% (active) | -50.2% (active) | -71.1% (active) | -98.1% (active) | -65.7% (active) | -80.8% (active) | -72.4% (active) | -77% (active) | –
2 | S=C(SSC(=S)N1CCOCC1)N1CCOCC1 | 48.9% | 94.5% | 116% | 104% | 2.9% (active) | 122% | -50.2% (active) | 57.2% | 103% | 28.6% | 109% | 56.2% | 101% | 104% | 102% | 101% | 107% | 96.4% | 64% | 55.5%
3 | O=[N+]([O-])c1ccc([I+]c2ccccc2)cc1 | -55.1% (active) | -30.2% (active) | 67.4% | -67.6% (active) | 4.38% (active) | 60.5% | -87.8% (active) | -71.6% (active) | -15.4% (active) | -84.3% (active) | -10.5% (active) | 9.29% (active) | -0.265% (active) | 35.4% | 57.8% | -69.7% (active) | 77.9% | 1.87% (active) | 29.7% | -36.6% (active)
4 | NCCCN(CCCN)CCCNCc1c2ccccc2c(CNCCCN(CCCN)CCCN)c2ccccc12 | 92.2% | 87.2% | 84.4% | 87.2% | 93.9% | 95.9% | 89.7% | 95.2% | 99.1% | 95.9% | 100% | 83.3% | 51.7% | 102% | 98.4% | 88.7% | 100% | 91.8% | 93.2% | –
5 | COc1c(C)c2c(c(O)c1C/C=C(\C)CCC(=O)O)C(=O)OC2 | 33.9% | 58.8% | 38.3% | 46.6% | 9.24% (active) | 73.9% | 19.4% | 11.6% | 21.3% | 39.3% | 50.8% | 20.2% | 38.8% | 57% | 50.7% | 34.8% | 16.8% | 40.7% | 13.2% | 20.4%
6 | O=C(CCl)N(c1ccccc1)c1ccccc1 | 98.1% | 102% | 95% | 105% | 111% | 78.5% | -29.7% (active) | 103% | 108% | 111% | 110% | 105% | 98.6% | 114% | 104% | 105% | 103% | 108% | 94.1% | 95.9%
7 | CC(C)(C)c1ccc(O)c(-c2ccccc2)c1 | 105% | 122% | 104% | 112% | 112% | 94.5% | 83.5% | 109% | 109% | 105% | 115% | 105% | 130% | 120% | 112% | 105% | 126% | 108% | 90.1% | –
8 | COC(=O)Nc1nc2ccc(C3(c4ccc(F)cc4)OCCO3)cc2[nH]1 | 47.4% | 63.9% | 51.7% | 35.8% | 10.4% | 41.1% | -37.2% (active) | 21.7% | 51% | 0.171% (active) | 12.2% | 9.31% (active) | 31.1% | 30.3% | 0.251% (active) | 50.5% | 4.04% (active) | -13.9% (active) | 45.5% | 23.3%
9 | COc1cc(/C=C/C(=O)CC(=O)/C=C/c2ccc(O)c(OC)c2)ccc1O | 21.1% | 88.1% | 78.3% | 40.9% | 47.4% | 71.9% | -22.5% (active) | 63.8% | 16.7% | 86.3% | 40.6% | 12.5% | 60.3% | 82.3% | 20.3% | 44.9% | 102% | 14.8% | 53.6% | 7.15% (active)
10 | O=[N+]([O-])c1ccc(C(Br)c2ccc([N+](=O)[O-])cc2)cc1 | 79.5% | 99.6% | 114% | 105% | 102% | 86.1% | -40.3% (active) | 100% | 108% | 88.3% | 111% | 25.4% | 101% | 93.8% | 117% | 84.8% | 80.6% | 110% | 98.1% | –
11 | CCOC(=O)c1c(C)[nH]c2ccc(O)cc12 | 103% | 94.3% | 99.7% | 107% | 98.3% | 103% | 52.7% | 95.7% | 100% | 113% | 106% | 101% | 103% | 96.7% | 109% | 97.7% | 111% | 98.1% | 92.9% | 101%
12 | CCN1/C(=C/C(C)=C/c2sc3ccc4ccccc4c3[n+]2CC)Sc2ccc3ccccc3c21 | -65.5% (active) | -82.4% (active) | -97.8% (active) | -65.2% (active) | -90.5% (active) | -89.1% (active) | -77.3% (active) | -76.8% (active) | -88.5% (active) | -83.6% (active) | -100% (active) | -23.7% (active) | -87% (active) | -82.5% (active) | -88.1% (active) | -91.1% (active) | -93% (active) | -98.1% (active) | -82.2% (active) | -79.8% (active)
13 | Cn1c(-c2ccccc2)c(/C=C/C2=[N+](C)c3ccccc3C2(C)C)c2ccccc21 | 7.45% (active) | 13.5% | 50.3% | 10.2% | 2.46% (active) | -17.1% (active) | -28.6% (active) | 6.27% (active) | 24.2% | -83.9% (active) | 20.2% | 6.23% (active) | -6.21% (active) | 15.6% | 35.2% | 18% | 11.8% | 11.9% | -51.5% (active) | –
14 | CCCCCCCCCCCC[n+]1ccc(CCCCCCCCC)cc1 | -80.8% (active) | -65.2% (active) | 56.1% | -84.8% (active) | -63.6% (active) | -55.5% (active) | -33.1% (active) | -44.8% (active) | -85.1% (active) | -76.5% (active) | -83.6% (active) | -37.4% (active) | -76.4% (active) | -81.1% (active) | -78.9% (active) | -79.2% (active) | -51.3% (active) | -80.7% (active) | -18.4% (active) | -82.6% (active)
15 | [Cl-].[Rh+3].c1ccc(-c2ccnc3c2ccc2c(-c4ccccc4)ccnc23)cc1.c1ccc(-c2ccnc3c2ccc2c(-c4ccccc4)ccnc23)cc1.c1ccc(-c2ccnc3c2ccc2c(-c4ccccc4)ccnc23)cc1 | 86.6% | 107% | 105% | 92% | 92.4% | 80.9% | 42.1% | -0.367% (active) | 84.8% | 64.6% | 126% | 34.7% | 94.3% | 93.6% | 22.1% | 95% | 69.5% | -5.79% (active) | 63.6% | 45.7%

Source: PubChem BioAssay (NCI)
